The source of these data is PubChem BioAssay AID485346 (Sanford-Burnham Center for Chemical Genomics, 2010).

About 10,000 (3%) of roughly 330,000 compounds were called active. This excerpt belongs to a sample that is enriched for actives. Values without a mark were called inactive.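 How the source made its calls: active means inhibition of at least 50% at 8 µM in the primary screen; inactive means the rest.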

In the experiment the target is Protein Mdm4 (Homo sapiens) + E3 ubiquitin-protein ligase Mdm2 (Homo sapiens) (UniProt O15151+Q00987). Put plainly: inhibitors of human Mdm2-MdmX association, primary screen, cell-based, luminescence, split luciferase, SaOS-2, uHTS (AID 485346). The following applies: SaOS-2 split-luciferase Mdm2/MdmX complementation, at 8 µM, active compounds read high.
Protein Mdm4 (Homo sapiens) + E3 ubiquitin-protein ligase Mdm2 (Homo sapiens), sequence (O15151 whole entry, looked up): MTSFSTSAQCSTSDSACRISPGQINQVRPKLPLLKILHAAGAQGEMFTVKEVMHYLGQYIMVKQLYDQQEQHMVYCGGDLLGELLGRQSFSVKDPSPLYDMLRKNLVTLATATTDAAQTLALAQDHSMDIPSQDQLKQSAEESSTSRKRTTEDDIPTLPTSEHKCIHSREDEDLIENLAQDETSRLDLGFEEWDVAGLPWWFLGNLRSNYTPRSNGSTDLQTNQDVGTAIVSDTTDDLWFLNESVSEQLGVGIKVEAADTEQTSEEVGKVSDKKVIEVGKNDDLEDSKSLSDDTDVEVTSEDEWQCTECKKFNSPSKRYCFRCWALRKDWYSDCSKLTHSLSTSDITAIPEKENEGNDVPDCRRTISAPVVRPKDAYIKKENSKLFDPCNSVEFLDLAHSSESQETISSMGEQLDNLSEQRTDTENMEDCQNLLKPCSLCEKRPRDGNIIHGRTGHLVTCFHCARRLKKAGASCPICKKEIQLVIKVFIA
Protein Mdm4 (Homo sapiens) + E3 ubiquitin-protein ligase Mdm2 (Homo sapiens), sequence (Q00987 whole entry, looked up): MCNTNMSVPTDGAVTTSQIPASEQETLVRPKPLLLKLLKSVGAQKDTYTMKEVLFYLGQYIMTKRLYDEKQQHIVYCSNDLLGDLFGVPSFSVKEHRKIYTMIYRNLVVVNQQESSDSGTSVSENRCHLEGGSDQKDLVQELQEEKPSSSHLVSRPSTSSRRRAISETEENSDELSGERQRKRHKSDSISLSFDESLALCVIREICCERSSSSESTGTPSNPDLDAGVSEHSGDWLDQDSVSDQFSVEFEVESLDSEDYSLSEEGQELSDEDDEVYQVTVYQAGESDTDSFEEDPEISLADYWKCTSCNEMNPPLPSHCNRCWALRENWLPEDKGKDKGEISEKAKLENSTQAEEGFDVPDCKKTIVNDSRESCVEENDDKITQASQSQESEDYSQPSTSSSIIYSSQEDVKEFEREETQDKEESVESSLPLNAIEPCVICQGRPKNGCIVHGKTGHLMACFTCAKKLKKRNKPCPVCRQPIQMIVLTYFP
Take `COc1ccc2c(c1)C(=C(C#N)C#N)C(=O)N2CCc1ccccc1`: the inhibition is 8.08%.
For `Cc1nnc(NC(=O)Nc2ccc(Cl)c(Cl)c2)s1`, the inhibition is 95.2% (active).
Turning to `CC(C)(C)OC(=O)C[C@@H]1C/C=C\C[C@@H](CC(=O)N[C@@H](CO)Cc2ccccc2)C(=O)N2CCC[C@H]2COC1=O`, the inhibition was 9.85%.
The figure for `Cc1cc(NC(=O)CCC(=O)N(CC(=O)NCC2CCCO2)c2ccccc2C)no1` (configuration not stated) is 11.6%; for `COc1ccc(-c2nc3c(s2)CCc2onc(-c4ccc(OC)cc4)c2-3)cc1` it is 1.93%.
The figure for `C[C@]12c3[nH]c4ccc(Cl)cc4c3CCN1C(=O)[C@@H](CC(=O)NCCCn1ccnc1)C[C@@H]2C(=O)N1CCOCC1` is 4.12%.
Take `CCOC(=O)N1CCN(C(=O)c2ccc(S(=O)(=O)Nc3cccc(C(F)(F)F)c3)cc2)CC1`: the inhibition was 5.75%.
For the compound `O=C(Nc1ccc2ccccc2c1)Nc1ccc2snnc2c1`, the inhibition is 88.1% (active).
`CCN1C(=O)N[C@@H](CCc2ccccc2)C(C(=O)OC)=C1C`: the inhibition was 10.9%.
Regarding `COc1ccc(Cc2nnc(N/N=C/c3ccccc3O)[nH]c2=O)cc1OC`, the inhibition was 66.5% (active).
Turning to `CC(=O)Nc1ccc(NC(=O)C2CCCN(S(=O)(=O)c3ccc(Cl)cc3)C2)cc1` (configuration not stated), the inhibition is 55.6% (active).
On to `O=C(CN1C(=O)CSC1=O)N1CCCC(Nc2ccc(F)cc2)C1` (configuration not stated), for which the inhibition was 5.11%.
Consider `COc1cc(CC(=O)N/N=C/c2ccccc2)c([N+](=O)[O-])cc1OC`, for which the inhibition was 10.3%.
As for `Cc1nc2c(C(=O)NCc3cccs3)cnn2c(C)c1Cc1ccc(F)cc1`, the inhibition was 5.96%.
The figure for `COc1ccc(-c2[nH]ncc2CN(C)Cc2c(C)n[nH]c2C)c(OC)c1` is 15.3%; for `CCOc1ccc(C(C)=O)cc1COC(=O)c1cnc(Cl)c(Cl)c1` it is 97.4% (active); for `O=C1CC(N2CCN(C(c3ccccc3)c3ccccc3)CC2)C(=O)N1` (configuration not stated) it is 28.3%.
On to `CCOC(=O)c1c(-c2ccc(-c3ccccc3)cc2)csc1NC(=O)CCC(=O)O`, for which the inhibition is 9.19%.
On to `C[C@@H](NC(=O)OC(C)(C)C)c1nnc(S(=O)(=O)Cc2ccccc2)o1`, for which the inhibition is 53.4% (active).
For `Cc1nnc(N/N=C/C2CC=CCC2)[nH]c1=O` (configuration not stated), the inhibition was 12.6%.
As for `O=C(Nc1ccc(Cl)cc1)Nc1ccc(C(=O)N2CCOCC2)cc1`, the inhibition was 9.36%.
The figure for `CCN(CC)S(=O)(=O)c1ccc(NC(=O)c2cccnc2Cl)c(NC(=O)c2cccnc2Cl)c1` is 94.7% (active); for `CCOCCCNC(=S)N1CCC(NC(=O)C2CCCCC2)CC1` it is 15.2%.
As for `CCc1ccc(NC(=O)N2CCc3ccccc3C2)cc1`, the inhibition was -51.8%.
The figure for `CCCCCNC(=O)C1c2ccccc2Oc2ccccc21` is -5.28%; for `COc1ccccc1-c1nnc2n1N=C(c1ccc(OC(F)F)c(OCC3CC3)c1)CS2` it is 23.3%.
With `COc1ccccc1C(=O)NC(=S)Nc1ccccc1N1CCCCC1`, the inhibition is 30%.
On to `COc1ccc(NC(=O)c2sc3nc(C)nc(N4CCN(c5ccccn5)CC4)c3c2C)c(OC)c1`, for which the inhibition is 36.5%.
Regarding `Cc1cc(=O)oc2cc(OCCC[n+]3ccccc3)ccc12`, the inhibition is -31%.
Take `O=C(CC(O)(C(F)(F)F)C(F)(F)F)Nc1ccc(Cl)c(Cl)c1`: the inhibition is 83.5% (active).
Turning to `COc1ccc(CNc2ncnc3ccccc23)cc1`, the inhibition was 21.5%.
On to `CC(C)Sc1nnc([C@H](Cc2ccccc2)NC(=O)OC(C)(C)C)o1`, for which the inhibition is 2.05%.
On to `CCOc1ccc(NC(=O)c2nc(SCC)ncc2Cl)cc1`, for which the inhibition is 46.8%.
Consider `COCCOC(=O)c1c(C)oc2cc(Br)c(OCC(N)=O)cc12`, for which the inhibition is 6.08%.
As to `O=S(=O)(Nc1nccs1)c1ccc2c(c1)OCCO2`, the inhibition is 12.5%.
As for `COc1cccc2cc(C(N)=O)/c(=N\NC(=O)c3ccccc3)oc12`, the inhibition was 56.6% (active).
Regarding `CCN(CC(=O)NC(C)C)C(=O)c1cc(S(=O)(=O)N2CCCCC2)ccc1N1CCCCC1`, the inhibition is 2.7%.
The figure for `O=C1Nc2cc(C(=O)N3CCC(N4CCCCC4)CC3)ccc2S/C1=C\c1ccccc1` is 54.5% (active); for `Cc1cccc(N2Cc3ccccc3C2=NC(=O)c2ccc(Cl)nc2)c1` it is 1.07%.
As to `CCN(C(=O)CN1C(=O)/C(=C/c2ccc(F)cc2)SC1=S)C1CCS(=O)(=O)C1` (configuration not stated), the inhibition is -3.51%.
With `Cc1c(Cl)cccc1NC(=O)Nc1ccc(C(=O)N2CCCC2)cc1`, the inhibition was 41.9%.
`CCOC(=O)C(C(=O)OCC)C(C#N)c1ccccc1` (configuration not stated): the inhibition is -30.8%.
For the compound `Cc1nc(Nc2ccc(S(=O)(=O)N3CCCC3)cc2)c2nnn(Cc3ccccc3)c2n1`, the inhibition was 3.4%.
`Cc1cc([N+](=O)[O-])nn1CC(=O)Nc1ccc(Cc2ccncc2)cc1`: the inhibition is 2.13%.
The figure for `Cc1ccc(/C=C2\SC(=S)N(CCC(=O)Nc3ccc(O)cc3)C2=O)cc1` is 20.5%; for `NC(=O)Cc1nc2scc(-c3ccc(Cl)cc3)c2c(=O)[nH]1` it is -0.903%.
Consider `Cc1ccc(-n2c(=O)cc(N3CCN(Cc4ccccc4)CC3)[nH]c2=O)cc1`, for which the inhibition was 27.6%.
For the compound `COc1ccc(C(=O)O/N=C(\N)Cc2ccc(Cl)cc2Cl)cc1OC`, the inhibition is 97.2% (active).
`COc1ccccc1NC(=O)c1c(Br)cnn1C`: the inhibition was -30.1%.
The figure for `CCCn1nc(C(=O)Nc2ccc3nc(C)sc3c2)c2ccccc2c1=O` is 65.5% (active); for `COc1ccccc1N1CCN(S(=O)(=O)c2ccc(Cl)cc2)CC1` it is 0.916%.
`COC(=O)[C@]1(C)N[C@H](CN(C)C(=O)c2ccc(C(C)(C)C)cc2)[C@@H]2C(=O)N(C)C(=O)[C@@H]21`: the inhibition is 4.61%.
As for `COCCNC(=O)COc1ccc(N(C)S(=O)(=O)c2ccc3ccccc3c2)cc1`, the inhibition is 16.8%.
Consider `Cc1cc2oc(=O)cc(CN3CCN(Cc4ccccc4)CC3)c2cc1C`, for which the inhibition is -23.1%.
For the compound `COc1ccc(Br)cc1C(=O)Nc1cccc(C)c1C`, the inhibition was -15.3%.
`CCN(CC)S(=O)(=O)c1ccc(Cl)c(NC(=O)c2ccncc2)c1`: the inhibition was 11.7%.
For the compound `COC1=C(N2CCOCC2)C(=O)c2ccccc2C1=O`, the inhibition is 17.1%.
As for `Cc1ccc(NC(=O)CCCNC(=O)c2ccc(Cl)cc2)cc1S(=O)(=O)N1CCCCC1`, the inhibition is 14.3%.
`Cc1c(CNCCc2ccccc2)c(C(=O)O)c(C)n1-c1ccccc1`: the inhibition was 8.96%.
Take `CCN(CC)CCCN=Cc1c(O)n(-c2ccc(C)cc2)c(=O)c2ccccc12`: the inhibition was -22.5%.
Consider `Cc1cccc(OC(C)C(=O)N2CCc3ccccc3C2)c1` (configuration not stated), for which the inhibition was -5.47%.
With `CCN(CC)C(CNC(=O)CSc1nnnn1-c1cccc(F)c1)c1ccco1` (configuration not stated), the inhibition was -4.51%.
Turning to `CCO[C@@H]1OC(C(=O)NCc2nc3ccccc3[nH]2)=C[C@H](C2CCCCC2)[C@H]1CCCO`, the inhibition is 18.5%.
With `CCOC(=O)c1csc(CCNC(=O)c2oc3c(Cl)cc(C)cc3c2C)n1`, the inhibition was 21.7%.
With `O=C(N1CCCC1)C12CC3CC(C1)CC(C(=O)N1CCCC1)(C3)C2`, the inhibition was 0.875%.
With `COc1ccc(CCNC(=O)C2CCCN(S(=O)(=O)c3ccc(OC)cc3)C2)cc1` (configuration not stated), the inhibition was 31.8%.
`CC(NC(=O)COC(=O)C1CCN(S(=O)(=O)c2ccccc2C(F)(F)F)CC1)c1ccccc1` (configuration not stated): the inhibition is -7.62%.
The figure for `Cc1ccc2[nH]c(=O)c(CN(CCCN(C)C)C(=O)Nc3cccc(Cl)c3)cc2c1` is 66.9% (active).
The figure for `COc1ccc(C(=O)CCC(=O)Nc2cccnc2)c(OC)c1` is 9.02%; for `CCOC(=O)/C(=N\Nc1ccccc1[N+](=O)[O-])c1csc(Nc2ccccc2)n1` it is 23.4%.
For `COc1ccc(C2CC(c3cccs3)=NN2c2ccccc2)cc1` (configuration not stated), the inhibition is -32.2%.
The figure for `C=C(C)C(=O)Nc1cccc(C(C)=O)c1` is 20.2%.
With `Cc1c(Br)c([N+](=O)[O-])nn1CC(=O)Nc1sc2c(c1C(=O)OC(C)C)CCC(C)C2` (configuration not stated), the inhibition was 23.2%.
On to `Cc1ccc(S(=O)(=O)c2nnn3c2nc(N2CCN(c4ccccn4)CC2)c2ccccc23)cc1`, for which the inhibition was 10.2%.
The figure for `COc1ccc(N2C(=O)C(O)C2c2ccc(C)cc2)cc1` (configuration not stated) is 17.5%.
The figure for `O=C1CN(c2nc(-c3ccccc3)c3cc(Br)ccc3n2)c2ccccc2N1` is 66.1% (active).
For `C/C(=C(\C#N)C(=O)NCCCN1CCOCC1)N(C)C`, the inhibition is 13.1%.
`COc1ccc(CC(=O)Nc2sc(Cc3ccccc3)c(C)c2C(N)=O)cc1`: the inhibition was -12.1%.
On to `NC(N)=Nc1nc(-c2ccccc2)c2cc(Cl)ccc2n1`, for which the inhibition was 97.4% (active).
For `CCOC(=O)C1=C(C)N=C2c3ccccc3C(=O)C2C1c1ccc(Br)cc1` (configuration not stated), the inhibition is 24%.
Regarding `Cc1ccc(CS(=O)(=O)c2ncc(Cl)c(C(=O)Nc3nnc(C)s3)n2)cc1`, the inhibition is 99.7% (active).
On to `C[C@@H]1CN([C@@H](C)CO)C(=O)c2cccc(NS(=O)(=O)c3ccc(F)cc3)c2O[C@H]1CN(C)C(=O)NC1CCCCC1`, for which the inhibition is -2.62%.
